This is a sample that favours compounds with a hit; in the whole collection about 1.8% have one here.
ABCB6 inh 2 – blocks the human ABCB6 transporter. Q9NP58. K562-ABCB6 porphyrin accumulation, flow cytometry, 1 h; stronger effect = lower value. fluorescence ratio to DMSO, % at 10 µM. 0.19% of 360,000 active. AID 602162;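 active = fluorescence ratio to DMSO below 75%, the collection mean minus 3 SD; inconclusive = too few cells collected in the well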;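 also: signal is porphyrin accumulated inside mitochondria; lower ratio means ABCB6 inhibition with less porphyrin fluorescence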
Granule exo inh – lytic granule exocytosis inhibition; TALL-104 LAMP-1 surface exposure, flow cytometry; cells stimulated with thapsigargin and PMA; inhibition, % at 10 µM; 0.66% of 360,000 active; AID 651702;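 active = inhibition above about 55%, limit read from the data; inconclusive = no clear call, values can overlap the other calls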
Myeloid diff 2 – compounds promoting myeloid differentiation; 1% of 360,000 active; calls only at 10 µM; ER-HoxA9 myeloid progenitors, lysozyme-GFP differentiation, flow cytometry;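 active = normalized GFP-positive differentiation at or above the plate's own cutoff, the solvent-only control mean plus 3 SD; inconclusive = no clear call, values can overlap the other calls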;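 also: cells exposed to compound for four days before flow analysis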
Of the large screens only hits and unclear results are named; the others gave an inactive call; ! = a repeat was not active.

Cc1cc(C)nc(NC(N)=S)n1	none
COc1ccc(OC)c(Nc2cc(C)nc3ccccc23)c1	none
Cc1sc2nc(CSc3nnnn3-c3ccc(Cl)cc3)[nH]c(=O)c2c1C	Myeloid diff 2 active
CCOC(=O)c1ccc(N=c2sc(C(=O)OC)cc(=O)n2CCCN2CCOCC2)cc1	Myeloid diff 2 active!
COc1ccc(NC(=O)CSc2nnc(-c3ccccn3)n2N)cc1	none
COCC(=O)N1CCC(Oc2ccc(C(=O)N(C)CCCC3CCCC3)cc2)CC1	none
NC(=S)N=Nc1c(O)n(CCCl)c2ccc(Br)cc12	Granule exo inh 78
COCCN(Cc1ccc(OC)cc1)c1c(C)nc2ccc(C(=O)Nc3ccc(NC(C)=O)cc3)cn12	Granule exo inh inconclusive
N#CCCN(C(=O)COC(=O)C1CCN(S(=O)(=O)c2ccccc2C(F)(F)F)CC1)c1ccccc1	none
CC(C)C1Nc2ccc(C(=O)NC3CCCCC3)cc2NC1=O (centres undefined)	none
O=C(c1ccc([N+](=O)[O-])cc1)N1CCN(Cc2ccccc2[N+](=O)[O-])CC1	none
CSc1ccccc1CNc1nc(NCC2CC2)nc2ccsc12	Myeloid diff 2 inconclusive
COC(=O)Cn1c2ccc(F)cc2c2nc(C)sc21	none
OCc1ccccc1SSc1ccccc1CO	none
COc1cc(C(=O)NCC2(N(C)C)CCCCC2)ccc1OCc1ccccc1	none
CCOc1cc(NC(=S)NCC2CCCO2)c(OCC)cc1NC(=O)c1ccccc1C (centres undefined)	Myeloid diff 2 active
CC1CC(NC(=O)c2c(O)nc3sccn3c2=O)CC(C)(C)C1 (centres undefined)	Myeloid diff 2 active
CC(C)c1cc(C(=O)NCc2ccc(F)cc2)c(N)s1	none (no result: ABCB6 inh 2)
CCn1nc(C)cc1C(=O)N1CCCC(N2CCN(c3cccc(Cl)c3)CC2)C1 (centres undefined)	none
CO/N=C/C(C#N)=C/c1cc(C(=O)c2ccccc2)cn1C	none
COc1ccc(/C=N/NC(=O)c2cccnc2)cc1COc1ccc([N+](=O)[O-])cc1	Granule exo inh 61
O=C(Nc1ccn(CCOC(=O)c2ccccc2)c(=O)n1)c1ccccc1	none
Cc1nn(CC(=O)Nc2ccc(S(=O)(=O)N(C)C)cc2)c(C)c1[N+](=O)[O-]	none
CCOC(=O)C1=C(Cc2ccc(F)cc2)C(=O)c2ccccc2C1=O	Granule exo inh 100.1, Myeloid diff 2 active
COC(=O)C1=C(C)N(CC2CC2)C(=NCc2cccc(C(F)(F)F)c2)N[C@H]1c1ccccc1	Myeloid diff 2 active
Cc1ccc2c(COC(=O)C3CSC4(C)CCC(=O)N34)cc(=O)oc2c1C (centres undefined)	none
CSc1nc2ccccc2cc1/C=C(\C#N)c1ccccc1	none (no result: Myeloid diff 2)
COc1ccc(C2=NOC(C(=O)N3CCCc4ccccc43)C2)cc1 (centres undefined)	none
CCCC(=O)N(c1ccc(OCC)cc1)S(=O)(=O)c1ccc2c3c(cccc13)C(=O)N2C	Myeloid diff 2 active
CC(C)Oc1ccc(C(=O)Nc2ccc(S(=O)(=O)N3CCN(C)CC3)cc2)cc1	none
Cc1cc(C)cc(C(O)c2ncc(-c3ccc4ccccc4c3)[nH]2)c1 (centres undefined)	none
COc1ccc(CCNC(=O)CN(c2ccccc2OC)S(=O)(=O)c2ccc(C)cc2)cc1	none
CCOC(=O)c1ccc([N+](=O)[O-])c(CS(=O)(=O)c2ccc(Cl)cc2)c1	none
O=C(N1CCN(c2ccccc2)CC1)C1(S(=O)(=O)c2ccc(Cl)cc2)CC1	Myeloid diff 2 active
CCN1CCCC1CNC(=O)c1ccc2c(c1)NC(=O)/C(=C\c1ccc(C)cc1)S2 (centres undefined)	Granule exo inh 61
Cc1cc(C)c(S(=O)(=O)NC2CCN(Cc3ccccc3)CC2)c(C)c1	none
CCc1ccc(/C(C)=N\Nc2ccc([N+](=O)[O-])cc2)cc1	Myeloid diff 2 active
C=CCC(C=C)S(=O)(=O)c1ccc(C)cc1 (centres undefined)	Myeloid diff 2 active
CCC(C)(C)C1CCc2nc3ccccc3c(C(=O)OC(C)C(=O)Nc3c(C)n(C)n(-c4ccccc4)c3=O)c2C1 (centres undefined)	Myeloid diff 2 active
O=C1CC(Cc2ccc(Cl)cc2)C(=O)N1c1ccncc1 (centres undefined)	none
O=C(NCCc1c[nH]c2ccccc12)c1cccc(S(=O)(=O)Nc2ccccc2Cl)c1	none
C=C(C)COc1ccc2oc(C)c(C(=O)OCCOC)c2c1	ABCB6 inh 2 67
CNC(=O)c1ccc(=O)n(Cc2cccc(C(F)(F)F)c2)c1	none
O=S(=O)(Nc1cc2nc3ccccc3nc2n1Cc1ccccc1)c1ccc(Cl)cc1	Granule exo inh 66, Myeloid diff 2 active
COc1ccc2c(C)cc(SCC#N)nc2c1	none
COc1cccc(N2CCN(C(=O)c3cc4c(s3)CCCCC4)CC2)c1	none
Cc1ncc(CN2CCCC(C(=O)Nc3ccc(-c4cccc(F)c4)cc3)C2)n1C (centres undefined)	none
Cc1nc2c3cc(F)ccc3n(Cc3ccc(F)cc3)c2s1	Myeloid diff 2 active
Cc1cc(C)cc(NC(=S)N2CCN(S(=O)(=O)c3ccccc3)CC2)c1	none
O=[N+]([O-])c1cnc(Sc2ccncn2)c([N+](=O)[O-])c1	Granule exo inh 68, Myeloid diff 2 inconclusive
Cc1c(C)c(C)c2[nH]c(-c3ccc4c(c3)OCO4)nc2c1C	Granule exo inh 61
CCN1C(=O)/C(=C/C=C2/SCCN2C)SC1=S	none
COc1ccc(-n2nc3c(N4CCC(C(=O)NCc5ccccc5C)CC4)nnc(C)c3c2C)cc1	none
Cc1nc(N2CCN(c3ccccc3)CC2)nc2c1C(=O)CC(C)C2 (centres undefined)	none
COc1ccc(NC(=O)c2cc(-c3ccc(F)cc3OC)n[nH]2)cc1OC	none
CC(=O)Nc1c(C)ccc(CNC(=O)COc2ccc(F)cc2)c1C	none
CC1(NC(=O)Nc2cccc3ccccc23)CCS(=O)(=O)C1 (centres undefined)	none
Cc1ccc(CN(CC(=O)NCc2ccc3c(c2)OCO3)C(=O)c2csnn2)cc1	Myeloid diff 2 active
CC(=O)C(Cc1ccc(Cl)nc1)(Cc1ccc(Cl)nc1)C(C)=O	Myeloid diff 2 active
CC(O)(c1ccc(F)c(F)c1)c1nc(-c2ccoc2)cs1 (centres undefined)	none
COc1ccc(CN2C[C@]3(CO)O[C@@H](CO)C[C@@H]3S2(=O)=O)cc1	none
O=C(Cn1cnnn1)OCC(=O)c1ccc(Cl)s1	Myeloid diff 2 active
COc1ccc(N2CCN(CC(=O)c3ccc(O)cc3O)CC2)cc1	none
CC1(C)CC(=O)C=C(c2ccccc2-c2ccc3cc[nH]c3c2)C1=O	none
CC(C)n1cc(-c2nc(C(=O)NN)cs2)c(=O)n(Cc2ccccc2)c1=O	Myeloid diff 2 active
O=[N+]([O-])c1ccc(NN=C(Oc2ccccc2)c2ccc([N+](=O)[O-])cc2)cc1	Myeloid diff 2 active
O=C(NCc1nc2ccccc2[nH]1)C1=C[C@H](c2ccccc2)C[C@H](OCc2ccc(CO)cc2)O1	none
COc1ccccc1C(CNC(=O)CCNS(=O)(=O)c1ccc(Br)cc1)N1CCCC1 (centres undefined)	none
O=C(NCc1nc2ccccc2[nH]1)C1=C[C@@H](c2ccccc2)C[C@@H](OCc2ccc(CO)cc2)O1	Granule exo inh 70.7
Cc1ccc(S(=O)(=O)/N=C(\N)Nc2nc(C)c3ccc(C)cc3n2)cc1	none
O=C(COC(=O)/C=C/c1cccc(Br)c1)NC1CCCC1	none

Source: PubChem (NMMLSC)
